In PubChem BioAssay (Tox21):
Values joined by “and” are separate entries in the source; they are usually repeats but may differ in a detail not shown here. Identical values can stand only once. Some structures have more than one record in an assay (separate samples or runs), and their calls can disagree. Active and inactive are the calls of the source. Unless noted, calls follow the shape of the dose curve; as a rule, active = well fitted curve in the direction sought with a large enough effect in the repeat runs; inconclusive = weak or mixed curves; inactive = no such curve, though single readings can be large; an effect the other way counts as inactive or inconclusive.

Tests used:
[1] = qHTS assay to identify small molecule antagonists of the thyroid receptor (TR) signaling pathway - cell viability counter screen (AID 743064); also: nearly all actives have a fitted effect of over 50% in size; also: potency is read from the fitted curve at half-maximal effect
How it was run: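 Counter screen for cytotoxicity: compound plus T3 (1 nM final) on GH3.TRE-Luc cells, 23.5 h at 37 °C, then fluorescence viability readout with CellTiter-Fluor.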

[2] = tested on: thyroid hormone receptor (rat, GH3 cells); assay: qHTS assay to identify small molecule agonists of the thyroid receptor (TR) signaling pathway (AID 743066; calls by dose curve)
[3] = qHTS assay to identify small molecule antagonists of the estrogen receptor alpha (ER-alpha) signaling pathway - cell viability counter screen (AID 743074; calls by dose curve;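 also: HEK293 cells carrying ER-alpha-UAS-bla reporter stimulated with 17beta-estradiol; nearly all actives have a fitted effect of over 45% in size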)
[4] = qHTS assay to identify small molecule antagonists of the estrogen receptor alpha (ER-alpha) signaling pathway using the BG1 cell line - cell viability counter screen (AID 743081);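 also: compound given together with 17beta-estradiol as the ER stimulus; nearly all actives have a fitted effect of over 45% in size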
[5] = qHTS assay to identify aromatase inhibitors - cell viability counter screen (AID 743084);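 also: cells stimulated with testosterone during compound exposure; nearly all actives have a fitted effect of over 55% in size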; also: potency is read from the fitted curve at half-maximal effect
[6] = qHTS assay to identify small molecule that activate the aryl hydrocarbon receptor (AhR) signaling pathway - cell viability counter screen (AID 743086);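 also: HepG2 liver cells carrying the AhR DRE luciferase reporter; nearly all actives have a fitted effect of over 45% in size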
How it was run: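 Cytotoxicity counter screen: CellTiter-Fluor signal (30 min, 37 C) in 4000 HepG2 cells/well carrying the DRE-luciferase reporter, following 24 h compound exposure at 37 C.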

[7] = target: Peroxisome proliferator-activated receptor gamma (Homo sapiens) (UniProt P37231); assay: qHTS assay to identify small molecule agonists of the peroxisome proliferator-activated receptor gamma (PPARg) signaling pathway (AID 743094; active = well fitted activation curve with a large enough effect in the signal ratio in the repeat runs, not every such curve was filed as active; inconclusive = weak or mixed curves, or effect the other way; inactive = no such curve, though single readings can be large or run the other way; the % refers to the signal ratio)
How it was run: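 Following 5 h plating at 37C, PPARg-bla HEK293H cells receive compound or DMSO for 17 h; fluorescence intensity is recorded after LiveBLAzer B/G loading for 1 h at room temperature.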

[8] = qHTS assay for small molecule activators of the heat shock response signaling pathway - cell viability counter screen (AID 743209); also: nearly all actives have a fitted effect of over 50% in size
How it was run: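 Counter screen for cytotoxicity in HeLa HSE-bla reporter cells. Treatment was 5 h at 37 C; viability was detected by luminescent ATP assay (CellTiter-Glo) in the same wells as the beta-lactamase read.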

[9] = qHTS assay for small molecule activators of the heat shock response signaling pathway (AID 743210; active = well fitted activation curve with a large enough effect in the signal ratio in the repeat runs, with a control signal flat, not every such curve was filed as active; inconclusive = weak or mixed curves; the % refers to the signal ratio;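 also: HeLa cells with beta-lactamase reporter driven by heat shock elements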)
How it was run: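 HeLa HSE-bla cells, overnight plating; cpd in DMSO 5 h, 37 C; LiveBLAzer B/G FRET substrate 2.5 h RT; fluorescence intensity read.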

[10] = target: Estrogen receptor (Homo sapiens) (UniProt P03372); assay: qHTS assay to identify small molecule antagonists of the estrogen receptor alpha (ER-alpha) signaling pathway (AID 743069; active = well fitted curve in the direction sought with a large enough effect in the signal ratio in the repeat runs, not every such curve was filed as active; inconclusive = weak or mixed curves, or effect the other way; inactive = no such curve, though single readings can be large or run the other way; the % refers to the signal ratio)
How it was run: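 ER-alpha-UAS-bla GripTite HEK293 line; 2% charcoal-stripped FBS overnight; plated, 4 hr 37C/5% CO2; cpd in DMSO + 17beta-estradiol, 18 hr 37C; LiveBLAzer B/G FRET substrate 2 hr RT; fluorescence intensity.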

[11] = target: Estrogen receptor (Homo sapiens) (UniProt P03372); assay: qHTS assay to identify small molecule agonists of the estrogen receptor alpha (ER-alpha) signaling pathway (AID 743075; calls by dose curve;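 also: HEK293 GripTite cells with ER-alpha and UAS-driven beta-lactamase reporter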; also: potency is read from the fitted curve at half-maximal effect)
[12] = target: Estrogen receptor (Homo sapiens) (UniProt P03372); assay: qHTS assay to identify small molecule agonists of the estrogen receptor alpha (ER-alpha) signaling pathway using the BG1 cell line (AID 743079); settings: BG1Luc4E2 cells, ERE-luciferase agonist, 22 h; also: nearly all actives have a fitted effect of over 20% in size; also: potency is read from the fitted curve at half-maximal effect
[13] = qHTS assay to identify small molecule antagonists of the estrogen receptor alpha (ER-alpha) signaling pathway using the BG1 cell line (AID 743080; calls by dose curve;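 also: BG1 cells stimulated with 17beta-estradiol alongside compound; nearly all actives have a fitted effect of over 25% in size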; also: potency is read from the fitted curve at half-maximal effect)
How it was run: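 Quantitative HTS on the Tox21 10K library: BG1 cells with endogenous ER-alpha and ERE-luciferase reporter, 17beta-estradiol stimulation, 21.5 h compound exposure, luminescence endpoint with parallel fluorescence cytotoxicity counter-read.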

Aromatase (Homo sapiens) = Aromatase (Homo sapiens) (UniProt P11511); assay: qHTS assay to identify aromatase inhibitors (AID 743083); also: nearly all actives have a fitted effect of over 55% in size; also: potency is read from the fitted curve at half-maximal effect
[14] = target: Aryl hydrocarbon receptor (Homo sapiens) (UniProt P35869); assay: qHTS assay to identify small molecule that activate the aryl hydrocarbon receptor (AhR) signaling pathway (AID 743085); also: nearly all actives have a fitted effect of over 15% in size; also: potency is read from the fitted curve at half-maximal effect;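 as to activation: HG2L7.5c1 human HepG2 liver cells with stably integrated DRE-driven firefly reporter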
How it was run: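 Measured in HG2L7.5c1 cells: CellTiter-Fluor signal (30 min incubation, 37C) for viability, then luciferase luminescence (30 min, room temperature). Compound contact time was 24 h at 37C, following a 5 h pre-incubation.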

[15] = qHTS assay to identify small molecule antagonists of the peroxisome proliferator-activated receptor gamma (PPARg) signaling pathway - cell viability counter screen (AID 743194); settings: Potency: co-treated with 50 nM rosiglitazone; also: nearly all actives have a fitted effect of over 55% in size
How it was run: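 Viability was measured as CellTiter-Glo luminescence in GeneBLAzer PPARg UAS-bla HEK293H cells. These cells had been exposed 17 h at 37 C to compounds together with rosiglitazone at 50 nM final, with the beta-lactamase readout taken in the same wells.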

[16] = qHTS assay for small molecule agonists of the antioxidant response element (ARE) signaling pathway (AID 743202; active = well fitted activation curve with a large enough effect in the signal ratio in the repeat runs, not every such curve was filed as active; inconclusive = weak or mixed curves, or effect the other way; inactive = no such curve, though single readings can be large or run the other way; the % refers to the signal ratio)
How it was run: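 Quantitative high-throughput format in HepG2 cells bearing an integrated ARE-beta-lactamase reporter. Compound exposure lasted 16 h at 37 C, and fluorescence was read 2 h after adding LiveBLAzer B/G substrate at room temperature.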

[17] = qHTS assay for small molecule agonists of the antioxidant response element (ARE) signaling pathway - cell viability counter screen (AID 743203; calls by dose curve; also: nearly all actives have a fitted effect of over 55% in size)
How it was run: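 Compounds in DMSO were pinned onto ARE-bla HepG2 cells plated 5 hrs earlier at 2,000 cells/well. Sixteen hours later at 37C/5% CO2, CellTiter-Glo was added and luminescence measured after 30 min at room temperature.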

[18] = target: Peroxisome proliferator-activated receptor gamma (Homo sapiens) (UniProt P37231); assay: qHTS assay to identify small molecule antagonists of the peroxisome proliferator-activated receptor gamma (PPARg) signaling pathway (AID 743191; calls by dose curve; also: nearly all actives have a fitted effect of over 30% in size)
How it was run: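 Beta-lactamase reporter under UAS control in HEK293H PPARg-bla cells; compound treatment 17 h at 37C. Read-out: fluorescence intensity after 1 h room-temperature incubation with LiveBLAzer B/G FRET substrate.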

[19] = qHTS assay to identify small molecule antagonists of the thyroid receptor (TR) signaling pathway (AID 743065); also: nearly all actives have a fitted effect of over 55% in size
How it was run: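 Antagonism measured as loss of luciferase signal in GH3 cells stably carrying a TRE-luciferase reporter, co-treated with compound and T3 (1 nM final) for 23.5 h at 37 C. Viability was read in the same well by CellTiter-Fluor.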
% is scaled to controls: 0 for no effect and ±100 for the full control effect.

Sequence of Estrogen receptor (Homo sapiens) (P03372 whole entry, looked up): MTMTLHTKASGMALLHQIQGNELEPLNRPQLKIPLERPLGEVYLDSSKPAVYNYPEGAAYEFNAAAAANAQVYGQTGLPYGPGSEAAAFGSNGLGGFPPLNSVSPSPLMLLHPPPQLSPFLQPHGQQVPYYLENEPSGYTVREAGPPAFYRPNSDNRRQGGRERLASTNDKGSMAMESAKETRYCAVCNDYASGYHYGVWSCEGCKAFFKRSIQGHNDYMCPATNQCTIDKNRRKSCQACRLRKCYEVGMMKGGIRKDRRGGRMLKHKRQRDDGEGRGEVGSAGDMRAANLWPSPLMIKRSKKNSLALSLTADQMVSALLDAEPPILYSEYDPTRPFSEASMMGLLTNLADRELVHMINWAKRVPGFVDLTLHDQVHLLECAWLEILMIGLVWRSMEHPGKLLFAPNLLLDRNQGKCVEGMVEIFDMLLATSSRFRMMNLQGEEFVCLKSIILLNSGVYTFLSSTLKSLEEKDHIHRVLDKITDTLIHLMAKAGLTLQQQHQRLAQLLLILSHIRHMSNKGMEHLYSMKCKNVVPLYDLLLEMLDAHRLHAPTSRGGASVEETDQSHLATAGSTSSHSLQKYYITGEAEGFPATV
Sequence of Aryl hydrocarbon receptor (Homo sapiens) (P35869 whole entry, looked up): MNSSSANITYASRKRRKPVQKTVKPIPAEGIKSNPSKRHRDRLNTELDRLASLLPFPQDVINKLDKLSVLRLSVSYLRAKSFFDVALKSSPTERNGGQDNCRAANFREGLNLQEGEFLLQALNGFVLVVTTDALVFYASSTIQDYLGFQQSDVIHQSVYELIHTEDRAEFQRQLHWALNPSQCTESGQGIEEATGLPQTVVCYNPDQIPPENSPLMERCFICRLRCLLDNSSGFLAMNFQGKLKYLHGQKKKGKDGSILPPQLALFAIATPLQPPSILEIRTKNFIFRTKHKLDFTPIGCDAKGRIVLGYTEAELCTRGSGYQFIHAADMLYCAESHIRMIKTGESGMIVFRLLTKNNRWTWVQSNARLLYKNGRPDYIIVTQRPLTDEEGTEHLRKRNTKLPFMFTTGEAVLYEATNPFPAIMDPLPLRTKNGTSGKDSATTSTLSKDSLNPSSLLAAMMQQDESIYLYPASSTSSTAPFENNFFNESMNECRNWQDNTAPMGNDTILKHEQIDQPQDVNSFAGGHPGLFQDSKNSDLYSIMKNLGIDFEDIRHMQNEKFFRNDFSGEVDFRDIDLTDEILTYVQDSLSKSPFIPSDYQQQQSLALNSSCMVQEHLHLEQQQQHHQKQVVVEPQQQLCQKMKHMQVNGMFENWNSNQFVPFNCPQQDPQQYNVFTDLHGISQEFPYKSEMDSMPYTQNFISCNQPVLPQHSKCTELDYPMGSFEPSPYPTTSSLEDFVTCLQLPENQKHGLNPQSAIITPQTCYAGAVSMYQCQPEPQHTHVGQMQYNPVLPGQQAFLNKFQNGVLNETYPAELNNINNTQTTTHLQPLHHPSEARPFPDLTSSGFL
Sequence of Aromatase (Homo sapiens) (P11511 whole entry, looked up): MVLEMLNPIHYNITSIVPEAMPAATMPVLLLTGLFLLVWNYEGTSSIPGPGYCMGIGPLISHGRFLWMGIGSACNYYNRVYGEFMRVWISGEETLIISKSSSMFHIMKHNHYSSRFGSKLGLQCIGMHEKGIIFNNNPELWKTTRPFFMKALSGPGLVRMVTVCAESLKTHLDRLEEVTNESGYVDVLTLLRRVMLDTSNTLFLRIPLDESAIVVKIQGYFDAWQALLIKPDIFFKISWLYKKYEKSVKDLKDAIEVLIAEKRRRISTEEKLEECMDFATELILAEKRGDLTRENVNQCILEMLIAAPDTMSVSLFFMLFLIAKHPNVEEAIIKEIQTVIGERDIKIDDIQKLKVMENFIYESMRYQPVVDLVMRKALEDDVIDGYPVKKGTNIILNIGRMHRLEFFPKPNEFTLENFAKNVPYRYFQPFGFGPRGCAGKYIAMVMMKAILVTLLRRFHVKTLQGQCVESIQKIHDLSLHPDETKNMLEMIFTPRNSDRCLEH
Sequence of Peroxisome proliferator-activated receptor gamma (Homo sapiens) (P37231 whole entry, looked up): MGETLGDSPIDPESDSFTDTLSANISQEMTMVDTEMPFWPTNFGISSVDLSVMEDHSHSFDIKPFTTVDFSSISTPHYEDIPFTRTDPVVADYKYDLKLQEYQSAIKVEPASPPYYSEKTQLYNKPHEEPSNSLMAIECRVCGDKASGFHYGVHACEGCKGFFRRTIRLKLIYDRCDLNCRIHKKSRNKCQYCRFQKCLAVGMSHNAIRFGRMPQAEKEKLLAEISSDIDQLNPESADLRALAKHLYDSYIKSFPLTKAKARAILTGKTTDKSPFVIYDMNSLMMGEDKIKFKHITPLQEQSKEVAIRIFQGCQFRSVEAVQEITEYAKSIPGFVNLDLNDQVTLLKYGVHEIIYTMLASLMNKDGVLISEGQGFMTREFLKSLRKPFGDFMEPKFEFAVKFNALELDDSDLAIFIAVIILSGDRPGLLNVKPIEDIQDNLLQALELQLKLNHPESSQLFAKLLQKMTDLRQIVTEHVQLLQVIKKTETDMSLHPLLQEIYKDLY

CCCSP(=O)(OCC)Oc1ccc(Br)cc1Cl (stereo unspecified)
inactive: Potency [1] | Potency [2] | outcome [3] | Potency [4] | Potency [5] | outcome [6] | outcome [7] | Potency [8] | outcome [9]

CC(=O)CCc1ccc2c(c1)OCO2
inactive: Potency [1] | Potency [10] | outcome [3] | Potency [11] | activation ([12]; at 70.3 µM (top of the series)) 24.9% | Potency [13] | Potency [4] | Potency (Aromatase (Homo sapiens)) | Potency [5] | Potency [14] | outcome [6] | outcome [7] | Potency [15] | Potency [16] | Potency [17] | Potency [8] | outcome [9]

C[C@H]1CCC[C@H](O)CCCCCc2cc(O)cc(O)c2C(=O)O1
inactive and 54.9 µM (active): Potency [1]
inactive: outcome [3] | Potency [4] | Potency [14] | outcome [6] | Potency [8]
active: Potency [11] 848 nM [inconclusive] and 175 nM [inconclusive] | activation ([12]; at 70.3 µM (top of the series)) -0.266% | activation ([12]; at 95 µM (top of the series)) -52.7% | Potency [13] 23.7 µM | Potency (Aromatase (Homo sapiens)) 61.6 µM | Potency [5] 43.6 µM

ClCC(Cl)(Cl)Cl
inactive: Potency [1] | Potency [10] | outcome [3] | Potency [11] | activation ([12]; at 95 µM (top of the series)) 9.47% | Potency [13] | Potency [4] | Potency (Aromatase (Homo sapiens)) | Potency [5] | Potency [14] | outcome [6] | outcome [7] | Potency [18] | Potency [15] | Potency [16] | Potency [17] | Potency [8] | outcome [9]

ClCCOCOCCCl
inactive: Potency [1] | Potency [2] | outcome [3] | Potency [4] | Potency (Aromatase (Homo sapiens)) | Potency [5] | Potency [14] | outcome [6] | outcome [7] | Potency [15] | Potency [16] | Potency [17] | Potency [8]

NC(=S)C(N)=S
inactive: Potency [19] | Potency [2] | outcome [3] | Potency [11] | activation ([12]; at 70.3 µM (top of the series)) -1.3% | Potency [13] | Potency [4] | Potency (Aromatase (Homo sapiens)) | Potency [5] | Potency [14] | outcome [6] | outcome [7] | Potency [18] | Potency [8] | outcome [9]

C[C@]12CC[C@H]3[C@@H](CC=C4C[C@@H](O)CC[C@@]43C)[C@@H]1CC[C@@H]2O
inactive: Potency [1] | Potency [2] | outcome [3] | Potency [4] | Potency (Aromatase (Homo sapiens)) | Potency [5] | outcome [6] | Potency [15] | Potency [16] | Potency [17] | Potency [8]

Cc1cc(C)nc(Nc2ccccc2)n1
inactive: Potency [19] | Potency [2] | outcome [3] | Potency [11] | Potency [4] | Potency (Aromatase (Homo sapiens)) | Potency [5] | outcome [6] | outcome [7] | Potency [18] | Potency [15] | Potency [16] | Potency [17] | Potency [8]
active: Potency [14] 48.6 µM

CC(C1CC1)C(O)(Cn1cncn1)c1ccc(Cl)cc1 (stereo unspecified)
active: Potency (Aromatase (Homo sapiens)) 24.2 µM
inactive: Potency [1] | Potency [2] | outcome [3] | Potency [4] | Potency [5] | Potency [14] | outcome [6] | outcome [7] | Potency [15] | Potency [17] | Potency [8]

CNC(=O)Oc1c(C(C)(C)C)cc(C)cc1C(C)(C)C
inactive: Potency [1] | Potency [2] | outcome [3] | Potency [4] | Potency (Aromatase (Homo sapiens)) | Potency [5] | outcome [6] | outcome [7] | Potency [18] | Potency [15] | Potency [16] | Potency [17] | Potency [8]

CC(C)COP(=O)(OCC(C)C)OCC(C)C
inactive: Potency [1] | Potency [2] | outcome [3] | Potency [4] | Potency [5] | Potency [14] | outcome [6] | outcome [7] | Potency [18] | Potency [15] | Potency [16] | Potency [17] | Potency [8] | outcome [9]

CCCSP(=S)(OCC)Oc1ccc(Cl)cc1Cl (stereo unspecified)
inactive: Potency [1] | Potency [2] | outcome [3] | Potency [13] | Potency [4] | Potency (Aromatase (Homo sapiens)) | Potency [5] | outcome [6] | outcome [7] | Potency [18] | Potency [15] | Potency [17] | Potency [8] | outcome [9]
active: Potency [12] 38.6 µM | Potency [14] 54.5 µM

CC(N)=S
inactive: Potency [1] | Potency [2] | outcome [3] | Potency [4] | Potency (Aromatase (Homo sapiens)) | Potency [5] | Potency [14] | outcome [6] | outcome [7] | Potency [18] | Potency [15] | Potency [16] | Potency [8]

CNC(=O)N(C)c1nc2ccccc2s1
active: Potency [14] 27.3 µM
inactive: Potency [1] | Potency [2] | Potency [4] | Potency (Aromatase (Homo sapiens)) | Potency [5] | outcome [6] | outcome [7] | Potency [18] | Potency [15] | Potency [8] | outcome [9]

O=C(NCO)NCO
inactive: Potency [19] | Potency [2] | Potency [10] | outcome [3] | Potency [11] | activation ([12]; at 95 µM (top of the series)) 2.29% | Potency [13] | Potency [4] | Potency (Aromatase (Homo sapiens)) | Potency [14] | outcome [6] | outcome [7] | Potency [18] | Potency [15] | Potency [16] | Potency [17]
